Values joined by “and” are separate entries in the source; they are usually repeats but may differ in a detail not shown here. Equal entries are not always repeated. Active and inactive are the calls of the source. The calls were made as follows: active = hit-call score of the fitted dose curve at least 0.9, where 1 is the maximum; inactive = score below 0.9.
molecular target: Paired box protein Pax-6 (Homo sapiens) (UniProt P26367); test: ATG_Pax6_CIS: Attagene CIS-FACTORIAL HepG2 Assay for human Paired Box 6 (PAX6) (AID 2282956); settings: HepG2 CIS-FACTORIAL PAX6 reporter transcription, RNA readout; actives raise or lower the signal
Sequence (P26367 whole entry, looked up): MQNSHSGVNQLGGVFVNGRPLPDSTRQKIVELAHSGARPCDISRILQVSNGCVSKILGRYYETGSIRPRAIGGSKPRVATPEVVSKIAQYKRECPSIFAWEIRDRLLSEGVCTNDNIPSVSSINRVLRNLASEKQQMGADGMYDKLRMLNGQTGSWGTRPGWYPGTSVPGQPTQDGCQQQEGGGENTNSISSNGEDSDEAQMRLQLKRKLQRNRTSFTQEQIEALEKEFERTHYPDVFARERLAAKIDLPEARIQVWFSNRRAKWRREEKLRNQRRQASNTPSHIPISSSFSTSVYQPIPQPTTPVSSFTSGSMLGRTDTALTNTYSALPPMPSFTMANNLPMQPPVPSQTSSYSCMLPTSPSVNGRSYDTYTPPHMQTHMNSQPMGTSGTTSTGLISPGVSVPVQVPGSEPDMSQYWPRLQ
Procedure: ATG_CIS is a cell-based, multiplexed-readout assay that uses HepG2, a human liver cell line, with measurements taken at 24 hours after chemical dosing in a 24-well plate.ATG_Pax6_CIS is one of 52 assay component(s) measured or calculated from the ATG_CIS assay. It is designed to make measurements of mRNA induction, a form of inducible reporter, as detected with fluorescence intensity signals by Reverse transcription polymerase chain reaction (RT-PCR) and Capillary electrophoresis technology.Data from the assay component ATG_Pax6_CIS was analyzed into 1 assay endpoint. This assay endpoint, ATG_Pax6_CIS, was analyzed with bidirectional fitting relative to DMSO as the negative control and baseline of activity. Using a type of inducible reporter, measures of mRNA for gain or loss-of-signal activity can be used to understand the reporter gene at the transcription factor-level as they relate to the gene PAX6. Furthermore, this assay endpoint can be referred to as a primary readout, because this assay has produced multiple assay endpoints where this one serves a reporter gene function. To generalize the intended target to other relatable targets, this assay endpoint is annotated to the dna binding intended target family, where the subfamily is paired box protein.
Human liver HepG2 cells are transiently transfected with multiple reporter transcription units (MRTUs) in 6-well plates using FuGene 6 reagent (Roche; 3 ml FuGene/1 mg DNA). The MRTU constructs are regulated by a cis-regulating element (promoter). […] A major difference between the CIS and TRANS system is that in CIS activities of endogenous TFs are measured, whereas the TRANS assay evaluates changes in activities of exogenous, chimeric NR-Gal4 proteins. […] At the end of 24 hour incubation, total RNA was isolated using TriZol reagent (Invitrogen). The isolated RNA is then reverse-transcribed using oligo(dT) primer and Mo-MLV reverse transcriptase (Invitrogen) with DNAse I (Ambion) treatment for 30 min. The one-tenth of the produced cDNA was amplified by PCR using Taq DNA polymerase (Invitrogen) and two reporter sequence-specific primers. The PCR products were fluorescently labeled by primer extension with 6-arboxyfluorescein (6-FAM) 5'-labeled reporter sequence-specific primer (2 min at 95 C, 20 s at 68 C and 10 min at 72 C) and these products were digested with 5U of HpaI (New England Biolabs) for 2h at 37 C. The fragments were purified using Qiaquick PCR columns (Qiagen), analyzed on an ABI 3130xL genetic analyzer (Applied Biosystems) with peak positions identified by using a set of X-rhodamine (ROX)-labeled MapMarker1000 molecular weight standards (BioVentures). The raw capillary electrophoresis data was processed using Attagraph software (Attagene).

SMILES | outcome | AC50
Cc1cc(Cl)ccc1OCCCC(=O)O | inactive | 
Brc1c(Br)c(Br)c(Oc2c(Br)c(Br)c(Br)c(Br)c2Br)c(Br)c1Br | inactive | 
CC(C)(C)c1ccc(CCOc2ncnc3ccccc23)cc1 | inactive | 
COCC(=O)N(c1c(C)cccc1C)[C@H](C)C(=O)OC | inactive | 
Nc1ccc(N)cc1 | inactive | 
O=C(Nc1ccc(Br)cc1)c1cc(Br)cc(Br)c1O |  | 93.2 µM (active)
C[C@@H]1O[C@@H](O[C@H]2C[C@@H](O)[C@]3(CO)[C@H]4[C@H](O)C[C@]5(C)[C@@H](C6=CC(=O)OC6)CC[C@]5(O)[C@@H]4CC[C@]3(O)C2)[C@H](O)[C@H](O)[C@H]1O | inactive | 
Nc1nc(N)nc(Cl)n1 | inactive | 
OCCCCO | inactive | 
C=CC(F)(C(F)(F)F)C(F)(F)C(F)(F)F (stereo not given) | inactive | 
CCOC(=O)c1ccccc1S(=O)(=O)NC(=O)Nc1nc(Cl)cc(OC)n1 | inactive | 
C#CCOC(=O)/C=C(C)/C=C/CC(C)CCCC(C)C (stereo not given) | inactive | 
COc1nn(C(=O)NS(=O)(=O)c2ccccc2OC(F)(F)F)c(=O)n1C | inactive | 
Oc1cc(Cl)c(Cl)cc1Cl |  | 54 µM (active)
BrCCCCBr | inactive | 
CCN(N=O)C(N)=O | inactive | 
CC(C=O)Cc1ccc2c(c1)OCO2 (stereo not given) | inactive | 
CC[N+](CC)(CC)CC | inactive | 
CCCCCCCCCCCCCCC(Br)C(=O)O (stereo not given) |  | 142 µM (active)
O=C(O)C1(c2ccc3c(c2)OC[C@H](Cc2ccc(-c4ccccc4)cc2)[C@H]3O)CCCC1 | inactive | 

SMILES | outcome | AC50
O=C(CCl)Nc1ccccc1 |  | 72.6 µM (active)
CCC[CH2][Sn]([Cl])([Cl])[CH2]CCC |  | 1.46 µM (active)
CC(C)CP(=S)(S)CC(C)C | inactive | 
COc1ccc([N+](=O)[O-])cc1O | inactive | 
[Cl][Sn]([c]1ccccc1)([c]1ccccc1)[c]1ccccc1 |  | 0.248 µM (active)
O=C(NC(=O)c1c(F)cccc1F)Nc1ccc(Cl)cc1 | inactive | 
CCOP(=S)(OCC)O/N=C(\C#N)c1ccccc1 | inactive | 
O=NN1CCCCCCC1 | inactive | 
CCCCCCCCCCBr | inactive | 
O=C(N[C@H]1CN2CCC1CC2)c1ccc2c(c1)OCCO2 | inactive | 
N#Cc1ccccc1N | inactive | 
CCCCOC(C)=O | inactive | 
Brc1ccc(Oc2c(Br)cc(Br)cc2Br)c(Br)c1 | inactive | 
CC(=O)C(F)(F)C(F)(F)F | inactive | 
N#CCCC(Br)(C#N)CBr (stereo not given) |  | 46.3 µM (active)
Cl[C@H]1OCCO[C@@H]1Cl | inactive | 
O=c1oc2ccccc2c(O)c1C(CC(O)c1ccc(-c2ccc(Br)cc2)cc1)c1ccccc1 (stereo not given) |  | 46.5 µM (active) and 31.9 µM (active)
O=S(=O)(C(Cl)(Cl)Cl)C(Cl)(Cl)Cl |  | 16 µM (active)
CN(C)c1ccc(N=O)cc1 | inactive | 
Cc1ccccc1OP(=O)(Oc1ccccc1)Oc1ccccc1 | inactive | 

From PubChem BioAssay (EPA / NIEHS)
